The values below come from ChEMBL document CHEMBL3988442, “University of Dundee, Small-Polar-MMV Screening Library” (2021).

Common to all, as to set-up: scale not given: direction of the effect not stated beside the values
In experiment [1] the target is Protein translocase subunit SecA (Escherichia coli (strain K12)) (UniProt P10408). In words: Assay to Identify E. coli SecA ATPase Inhibitors. The class given is functional. Conditions: 30 µM.
Experiment [2] deals with T1, Ubiquitin-activating enzyme e1, putative (Leishmania donovani (strain BPK282A1)) (UniProt E9BSI1).
T1 sequence (whole entry): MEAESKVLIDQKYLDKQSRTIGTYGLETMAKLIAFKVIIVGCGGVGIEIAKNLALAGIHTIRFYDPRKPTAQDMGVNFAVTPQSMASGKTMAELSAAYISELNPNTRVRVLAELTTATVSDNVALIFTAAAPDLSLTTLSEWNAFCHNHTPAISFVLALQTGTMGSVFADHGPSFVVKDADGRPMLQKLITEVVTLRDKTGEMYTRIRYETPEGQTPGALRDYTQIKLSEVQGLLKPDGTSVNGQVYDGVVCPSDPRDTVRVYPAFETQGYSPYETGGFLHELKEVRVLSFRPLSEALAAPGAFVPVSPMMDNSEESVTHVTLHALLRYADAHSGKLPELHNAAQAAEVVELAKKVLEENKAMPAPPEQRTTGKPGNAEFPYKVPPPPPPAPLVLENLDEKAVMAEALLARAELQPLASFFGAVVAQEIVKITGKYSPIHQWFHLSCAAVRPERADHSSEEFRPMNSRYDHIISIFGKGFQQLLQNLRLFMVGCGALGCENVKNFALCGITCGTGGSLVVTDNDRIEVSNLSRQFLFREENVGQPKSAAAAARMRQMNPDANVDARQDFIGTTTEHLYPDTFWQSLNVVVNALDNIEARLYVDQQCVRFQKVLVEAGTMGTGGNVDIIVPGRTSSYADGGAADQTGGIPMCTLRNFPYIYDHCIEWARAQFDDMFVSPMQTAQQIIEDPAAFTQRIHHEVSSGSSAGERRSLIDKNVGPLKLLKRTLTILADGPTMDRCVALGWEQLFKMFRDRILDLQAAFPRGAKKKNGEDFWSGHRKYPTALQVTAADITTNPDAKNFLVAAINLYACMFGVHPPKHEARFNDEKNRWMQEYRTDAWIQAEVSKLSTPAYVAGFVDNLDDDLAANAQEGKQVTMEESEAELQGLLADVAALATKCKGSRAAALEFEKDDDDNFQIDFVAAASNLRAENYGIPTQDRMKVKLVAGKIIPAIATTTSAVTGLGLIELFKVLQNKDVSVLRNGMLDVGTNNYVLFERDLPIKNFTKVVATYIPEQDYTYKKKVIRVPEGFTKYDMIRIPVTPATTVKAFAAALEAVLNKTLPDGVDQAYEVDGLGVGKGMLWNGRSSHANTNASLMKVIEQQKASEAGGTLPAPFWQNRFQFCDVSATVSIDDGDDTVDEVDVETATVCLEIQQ
In words: Leishmania donovani Ubiquitin Activating Enzyme (LdE1). It is filed as functional. Conditions: 30 µM.

For experiment [3], the target named is T2, Aspartate--tRNA(Asp/Asn) ligase (Mycobacterium tuberculosis (strain ATCC 25618 / H37Rv)) (UniProt P9WFW3). Note: in the data most compounds retested in dose-response had high values.
T2 sequence (whole entry): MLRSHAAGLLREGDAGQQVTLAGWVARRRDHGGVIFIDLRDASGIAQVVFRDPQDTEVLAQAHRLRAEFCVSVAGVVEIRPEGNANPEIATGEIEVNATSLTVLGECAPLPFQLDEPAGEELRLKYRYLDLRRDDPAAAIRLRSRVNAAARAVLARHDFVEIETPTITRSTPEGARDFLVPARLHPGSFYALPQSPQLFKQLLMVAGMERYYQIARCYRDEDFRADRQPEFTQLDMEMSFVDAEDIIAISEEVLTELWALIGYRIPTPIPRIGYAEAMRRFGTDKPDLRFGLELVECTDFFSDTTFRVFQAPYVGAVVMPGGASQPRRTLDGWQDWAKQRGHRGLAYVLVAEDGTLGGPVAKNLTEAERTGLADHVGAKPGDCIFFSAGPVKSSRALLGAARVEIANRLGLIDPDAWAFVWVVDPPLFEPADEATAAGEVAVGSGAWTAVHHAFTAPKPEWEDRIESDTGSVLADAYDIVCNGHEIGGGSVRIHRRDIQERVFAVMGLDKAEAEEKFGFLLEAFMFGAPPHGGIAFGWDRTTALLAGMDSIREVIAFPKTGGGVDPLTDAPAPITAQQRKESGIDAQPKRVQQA
In words: Assay for Asp RNA synthetase-1 from Mycobacterium tuberculosis. To be noted: 30 µM. The class given is functional.

Experiment [4] has as its target AMP-activated protein kinase, AMPK (Homo sapiens) (UniProt P54646+O43741+P54619+Q9UGJ0+Q9Y478+Q13131+Q9UGI9). In words: AMP-dependent Kinase enzyme assay. An in vitro enzyme assay that detects ADP turnover that is directly proportional to AMPK activity. This uses naive AMPK that is activated during the assay with MK-8722. To be noted: 30 µM. The class given is functional.

Experiment [5] addresses Sialic acid-binding Ig-like lectin 9 (Homo sapiens) (UniProt Q9Y336). In words: Hs-Siglec9 ALPHAscreen SOP 20170721. Conditions: 10 µM. For orientation: Alpha assays give light when donor and acceptor beads are brought close together.
Another experiment deals with Trypanosoma cruzi. In words: Trypanosoma cruzi phosphomannomutase and mannose-1-phosphate guanylyltransferase assay. It is filed as functional. To be noted: 10 µM.
Experiment [6] addresses T3, Arginase-2, mitochondrial (Homo sapiens) (UniProt P78540).
T3 sequence (whole entry): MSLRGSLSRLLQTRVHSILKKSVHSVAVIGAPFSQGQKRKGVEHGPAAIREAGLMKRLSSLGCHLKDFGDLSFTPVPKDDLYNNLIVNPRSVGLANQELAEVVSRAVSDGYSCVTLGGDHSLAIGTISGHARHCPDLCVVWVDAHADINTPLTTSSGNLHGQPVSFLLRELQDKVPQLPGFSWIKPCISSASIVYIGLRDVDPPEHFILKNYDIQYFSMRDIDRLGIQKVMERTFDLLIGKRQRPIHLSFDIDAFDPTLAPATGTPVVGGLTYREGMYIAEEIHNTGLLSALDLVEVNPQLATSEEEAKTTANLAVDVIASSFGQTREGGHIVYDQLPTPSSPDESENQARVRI
In words: in vitro enzyme assay to detect the production of urea directly proportional to the activity of Arginase II. Note: in the data most compounds retested in dose-response had high values. The class given is functional. To be noted: 33.3 µM.

The target in experiment [7] is T4, Proteasome subunit beta (Trypanosoma cruzi) (UniProt O96673).
T4 sequence (whole entry): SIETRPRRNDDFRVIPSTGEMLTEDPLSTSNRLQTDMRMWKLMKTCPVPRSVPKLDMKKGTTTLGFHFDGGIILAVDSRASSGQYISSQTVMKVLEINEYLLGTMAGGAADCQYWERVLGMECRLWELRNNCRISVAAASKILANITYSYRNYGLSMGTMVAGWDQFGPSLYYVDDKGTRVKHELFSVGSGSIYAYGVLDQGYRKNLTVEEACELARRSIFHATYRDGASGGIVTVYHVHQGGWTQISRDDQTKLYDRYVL
In words: Trypanosoma cruzi proteasome chymotrypsin-like activity (TcProtChymo) assay. Note: in the data most compounds retested in dose-response had high values. The class given is functional. To be noted: 9.37 µM.

Another experiment has as its system N/A. In words: Trypanosoma cruzi proteasome luciferase counter-screen. It is filed as functional. Conditions: 9.37 µM.
The species entered for a further experiment is Homo sapiens. In words: To identify inhibition of the IFN signalling (Jak-Stat) pathway via expression of an eGFP reporter gene under the control of an IFN-stimulated response element (ISRE) containing MxA promoter. Conditions: 30 µM. The class given is functional. On the technique in general: A reporter such as luciferase makes a cellular process visible.

The target of experiment [8] is Shiga toxin 2 (Escherichia coli O157:H7) (UniProt P09385+P09386). In words: E. coli 0.157:H7 Shiga Toxin SOP - stx2 screening assay. The class given is functional. Conditions: 30 µM.
Experiment [9] addresses T5, Tyrosyl-tRNA synthetase, putative (Trypanosoma cruzi (strain CL Brener)) (UniProt Q4DSP6).
T5 sequence (whole entry): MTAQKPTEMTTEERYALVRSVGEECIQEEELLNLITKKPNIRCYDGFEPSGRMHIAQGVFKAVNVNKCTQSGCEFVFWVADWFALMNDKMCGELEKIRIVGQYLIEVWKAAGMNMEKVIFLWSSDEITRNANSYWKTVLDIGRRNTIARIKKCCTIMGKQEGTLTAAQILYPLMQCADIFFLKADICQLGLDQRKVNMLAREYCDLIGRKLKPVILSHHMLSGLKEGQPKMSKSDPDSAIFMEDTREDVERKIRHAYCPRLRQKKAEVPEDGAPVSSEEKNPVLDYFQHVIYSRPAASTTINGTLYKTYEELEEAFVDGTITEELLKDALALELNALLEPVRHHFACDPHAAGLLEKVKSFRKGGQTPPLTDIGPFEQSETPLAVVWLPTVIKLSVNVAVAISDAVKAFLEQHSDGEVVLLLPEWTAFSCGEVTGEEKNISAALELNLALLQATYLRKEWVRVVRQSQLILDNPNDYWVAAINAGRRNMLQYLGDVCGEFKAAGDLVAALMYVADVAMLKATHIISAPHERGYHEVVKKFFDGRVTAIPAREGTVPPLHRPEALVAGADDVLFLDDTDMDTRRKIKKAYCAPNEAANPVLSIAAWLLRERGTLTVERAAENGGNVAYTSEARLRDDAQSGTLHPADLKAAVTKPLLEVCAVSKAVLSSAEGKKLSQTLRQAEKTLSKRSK
In words: Trypanosoma cruzi tyrosyl tRNA synthetase (TcYRS) _High Tyrosine SOP. Note: in the data most compounds retested in dose-response had high values. It is filed as functional. To be noted: 30 µM.

In experiment [10] the target is T5, Tyrosyl-tRNA synthetase, putative (Trypanosoma cruzi (strain CL Brener)). In words: Trypanosoma cruzi tyrosyl tRNA synthetase (TcYRS) SOP. Conditions: 30 µM. It is filed as functional.
Experiment [11] addresses Chromo domain-containing protein 1 (Saccharomyces cerevisiae (strain ATCC 204508 / S288c) (Baker's yeast)) (UniProt P32657). In words: ScCHD-1 Enzyme Inhibition Assay. Note: in the data most compounds retested in dose-response had high values. The class given is functional. To be noted: 30 µM.

Where “and” joins values, the source holds several entries; their conditions need not be identical. Equal entries are not always repeated. For part of these data: Results with a measured potency or affinity are listed apart.

Chain of Protein translocase subunit SecA (Escherichia coli (strain K12)) (P10408 whole entry): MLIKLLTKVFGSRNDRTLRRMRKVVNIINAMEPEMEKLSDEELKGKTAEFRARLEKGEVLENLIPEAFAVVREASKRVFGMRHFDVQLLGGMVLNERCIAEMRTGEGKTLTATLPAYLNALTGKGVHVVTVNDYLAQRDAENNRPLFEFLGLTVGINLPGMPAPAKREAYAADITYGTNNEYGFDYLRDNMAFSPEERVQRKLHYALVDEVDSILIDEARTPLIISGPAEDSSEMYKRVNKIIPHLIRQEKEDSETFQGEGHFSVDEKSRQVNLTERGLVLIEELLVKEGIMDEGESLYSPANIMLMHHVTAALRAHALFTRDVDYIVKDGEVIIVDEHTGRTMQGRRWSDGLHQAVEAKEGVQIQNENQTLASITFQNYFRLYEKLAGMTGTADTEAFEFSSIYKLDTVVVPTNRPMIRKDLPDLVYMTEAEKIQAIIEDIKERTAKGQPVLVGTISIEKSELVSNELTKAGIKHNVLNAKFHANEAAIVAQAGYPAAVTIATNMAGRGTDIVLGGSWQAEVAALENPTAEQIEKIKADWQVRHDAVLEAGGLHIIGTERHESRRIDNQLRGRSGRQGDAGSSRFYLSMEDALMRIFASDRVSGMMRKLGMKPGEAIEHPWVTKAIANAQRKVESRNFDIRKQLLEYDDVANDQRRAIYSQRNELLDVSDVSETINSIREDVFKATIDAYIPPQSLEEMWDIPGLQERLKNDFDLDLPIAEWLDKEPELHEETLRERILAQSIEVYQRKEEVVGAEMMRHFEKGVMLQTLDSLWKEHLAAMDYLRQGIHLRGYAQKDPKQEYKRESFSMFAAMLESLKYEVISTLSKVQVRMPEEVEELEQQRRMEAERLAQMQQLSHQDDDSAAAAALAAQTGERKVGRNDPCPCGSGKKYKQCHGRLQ
Chain of Sialic acid-binding Ig-like lectin 9 (Homo sapiens) (Q9Y336 whole entry): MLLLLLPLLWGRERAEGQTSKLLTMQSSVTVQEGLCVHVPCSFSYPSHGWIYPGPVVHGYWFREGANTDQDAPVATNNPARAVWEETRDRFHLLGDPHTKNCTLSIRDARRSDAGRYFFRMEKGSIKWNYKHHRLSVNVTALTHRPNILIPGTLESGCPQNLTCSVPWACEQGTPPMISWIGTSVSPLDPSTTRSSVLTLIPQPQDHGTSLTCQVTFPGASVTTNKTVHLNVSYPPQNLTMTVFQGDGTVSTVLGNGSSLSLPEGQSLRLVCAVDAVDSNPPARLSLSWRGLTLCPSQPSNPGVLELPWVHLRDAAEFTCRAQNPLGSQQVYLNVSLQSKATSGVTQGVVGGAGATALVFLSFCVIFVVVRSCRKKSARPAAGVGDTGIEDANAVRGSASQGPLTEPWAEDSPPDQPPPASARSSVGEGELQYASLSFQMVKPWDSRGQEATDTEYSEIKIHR
Chain of Chromo domain-containing protein 1 (Saccharomyces cerevisiae (strain ATCC 204508 / S288c) (Baker's yeast)) (P32657 whole entry, the tested form may be a part): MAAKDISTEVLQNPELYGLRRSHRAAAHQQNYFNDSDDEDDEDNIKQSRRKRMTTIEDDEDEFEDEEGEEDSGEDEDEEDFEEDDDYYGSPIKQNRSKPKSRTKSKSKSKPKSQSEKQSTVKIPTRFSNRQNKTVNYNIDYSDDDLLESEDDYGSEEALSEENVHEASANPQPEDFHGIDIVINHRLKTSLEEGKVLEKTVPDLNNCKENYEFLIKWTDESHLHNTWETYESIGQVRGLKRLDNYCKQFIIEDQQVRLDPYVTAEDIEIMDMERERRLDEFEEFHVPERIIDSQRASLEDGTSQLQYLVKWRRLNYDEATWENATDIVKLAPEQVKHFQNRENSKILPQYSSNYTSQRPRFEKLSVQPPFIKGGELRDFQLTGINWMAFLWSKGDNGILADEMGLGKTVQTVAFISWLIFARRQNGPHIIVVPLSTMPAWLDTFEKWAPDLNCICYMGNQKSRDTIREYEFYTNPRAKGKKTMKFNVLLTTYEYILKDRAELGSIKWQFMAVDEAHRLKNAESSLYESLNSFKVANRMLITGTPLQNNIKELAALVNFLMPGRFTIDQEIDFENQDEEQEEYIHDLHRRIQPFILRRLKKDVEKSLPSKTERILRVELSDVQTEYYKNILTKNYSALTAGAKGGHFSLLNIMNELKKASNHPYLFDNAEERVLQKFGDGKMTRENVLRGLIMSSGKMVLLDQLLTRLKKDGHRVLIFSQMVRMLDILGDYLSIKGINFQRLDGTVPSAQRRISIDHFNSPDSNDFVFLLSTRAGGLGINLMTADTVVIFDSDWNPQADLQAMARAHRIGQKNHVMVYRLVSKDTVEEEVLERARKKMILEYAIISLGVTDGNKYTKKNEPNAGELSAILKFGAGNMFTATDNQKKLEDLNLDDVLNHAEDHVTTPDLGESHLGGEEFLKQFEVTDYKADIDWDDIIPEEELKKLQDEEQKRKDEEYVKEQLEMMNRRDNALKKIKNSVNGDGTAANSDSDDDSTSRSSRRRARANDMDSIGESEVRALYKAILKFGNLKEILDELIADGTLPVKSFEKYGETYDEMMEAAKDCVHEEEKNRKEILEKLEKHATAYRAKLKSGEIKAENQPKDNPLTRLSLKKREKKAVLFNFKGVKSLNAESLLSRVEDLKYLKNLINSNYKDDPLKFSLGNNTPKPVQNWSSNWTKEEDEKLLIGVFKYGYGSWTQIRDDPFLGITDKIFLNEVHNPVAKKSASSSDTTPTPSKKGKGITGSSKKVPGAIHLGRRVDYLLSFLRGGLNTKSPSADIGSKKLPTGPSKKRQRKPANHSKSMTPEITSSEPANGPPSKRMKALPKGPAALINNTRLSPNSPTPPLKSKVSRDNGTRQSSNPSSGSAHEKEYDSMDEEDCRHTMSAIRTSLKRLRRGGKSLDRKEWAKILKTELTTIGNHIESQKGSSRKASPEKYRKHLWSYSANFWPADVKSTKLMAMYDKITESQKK

Turning to `CO[C@@H]1CN(Cc2scnc2C)[C@@H]2CCCO[C@@H]21`, the Percent Effect was -5.71% in experiment [1]; 2.7% in experiment [2]; -1.4% in [3]; -6.24% in experiment [4]; 4.17% in [5]; 2.25% with Trypanosoma cruzi. The Percent Effect was 3.72% in experiment [6]; 82% and 78.2% and 80% in [7]; 19.6% and 16.4% with N/A; -7.25% in the experiment filed under Homo sapiens; 8.62% in experiment [8]; 6.45% in experiment [9]. Besides, the Percent Effect in [10] was 8.64%; in experiment [11] it was -1.19%.

In the case of `O=C(c1ccsc1)N1CCN2C[C@H](OCc3cccnc3)C[C@H]2C1`, the Percent Effect in experiment [1] was -4.24%; in experiment [2], 10.7%; in [3], -1.78%; in experiment [4] it was 8.09%; in experiment [5], -1.36%; in the experiment with Trypanosoma cruzi, -4.53%. In addition, the Percent Effect in experiment [6] is 3.96%; in experiment [7] it was 11.5%; in the experiment filed under Homo sapiens it was 8.09%; in experiment [8], 1.7%; in experiment [9], 1.06%; in experiment [10], -8.97%. Further, the Percent Effect in experiment [11] was -3.5%.

For the compound `CN(C)[C@@H]1CCN(C(=O)Cc2ccc(F)cc2)[C@H]1Cc1cnn(C)c1`, the Percent Effect is -0.511% in experiment [1]; 13.3% in [2]; 7.04% in [3]; 9.81% in experiment [4]; -9.25% in experiment [5]; -4.72% with Trypanosoma cruzi. Besides, the Percent Effect in experiment [6] is -1.63%; in experiment [7], 12.8%; in the experiment listed under Homo sapiens it was -1.72%; in experiment [8] it was -6.42%; in [9], 3.19%; in [10], 6.41%. Moreover, the Percent Effect in experiment [11] came to 1.98%.

With `Cc1noc(C)c1CN1CC[C@H]2C[C@@H](c3nccs3)O[C@@H]2C1`, the Percent Effect in [1] was -4.73%; in [2], 5.41%; in experiment [3], 3.41%; in experiment [4], 3.53%; in experiment [5] it was 1.06%; with Trypanosoma cruzi it was 0.88%. Besides, the Percent Effect came out at 0.319% in experiment [6]; 18.1% in [7]; 4.79% in the experiment listed under Homo sapiens; 11.3% in [8]; 1.08% in experiment [9]; 7.69% in [10]. Further, in experiment [11], the Percent Effect was -0.345%.

For `COc1ccc(C2SCC(=O)Nc3ccsc32)cc1` (stereo unspecified), the Percent Effect in experiment [1] was -5.35%; in experiment [2], -12%; in experiment [3] it was 4.36%; in experiment [4] it was 29%; in experiment [5], 5.11%; in the experiment with Trypanosoma cruzi it was -5.5%. In addition, the Percent Effect was 1.94% in experiment [6]; 13.9% in experiment [7]; 30.7% in the experiment listed under Homo sapiens; -15.2% in [8]; 10.6% in [9]; 2.56% in [10]. Further, the Percent Effect in experiment [11] was 11.2%.
